Test results reported in PubChem BioAssay (NCI).
Values joined by “and” are separate entries in the source; they are usually repeats but may differ in a detail not shown here. Equal entries are not always repeated. This is part of a sample that, as a whole, favours compounds with a hit. Of some 83,000 tested, about 20% had one in any assay.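 Each cell line was grown in a 96-well plate and treated with one concentration of compound for 48 hours. Values below 10 were considered active.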 Active and inactive are the calls of the source.

The molecules below were run on SF-268 CNS (assay: NCI-60 one-dose screen, 48 h (100 = growth as untreated, 0 = no growth, -100 = all killed)). Conditions: 10 µM unless noted.

How did the growth turn out when `CCOC(=O)C1=C(C)N=C2SC=C(c3ccc(F)cc3)N2[C@H]1c1cn(-c2ccccc2)nc1-c1ccc(Cl)cc1` was run?
Its growth is 92.4% (inactive).

How did the growth turn out when `CCN(C(=O)N1CCN(c2cc3c(cc2F)c(=O)c(C(=O)O)cn3C2CC2)CC1)c1nc(-c2ccccc2)cs1` was run?
The growth was 25% (inactive).

Which growth does the source give for `O=C(/C=C/c1ccc(Cl)s1)c1ccc(Cl)s1` here?
The growth was 100% (inactive) and 109% (inactive).

Which growth does the source give for `C=CCOc1ccc(/C=C2\SC(=S)N(CCc3ccc(O)cc3)C2=O)cc1` here?
Its growth is 91.4% (inactive).

How did the growth turn out when `Cc1c(CC(=O)OCCO)cc(-c2ccc(Cl)cc2)n1-c1ccccc1` was run?
Its growth is 94.5% (inactive).

How did the growth turn out when `CC1(C)C(N)=Nc2cc(OCCCN3Cc4ccc(OCCc5cn(CC(=O)N6CCC(CCN7CCCC7)CC6)nn5)cc4C3)c(OCC3CC3)cc21` was run?
The growth was 86% (inactive).

For `O=C1OCC2=C1C(c1cccc(C(F)(F)F)c1)c1cc3c(cc1N2CCO)OCCO3` (centres undefined), which growth is on record?
The growth was 38.8% (inactive).

How did the growth turn out when `N#CC1=C(N)Oc2c(sc3c(Br)cccc23)C1c1ccccn1` (centres undefined) was run?
Its growth is 41.5% (inactive).

How did the growth turn out when `O=C1c2cccc3cccc(c23)C(=O)N1N1C(=O)c2cccc3c(N4CCNCC4)ccc(c23)C1=O` was run?
The growth was 88.7% (inactive).

`O=C(Nc1ccc(F)cc1)c1cc2cc(Nc3nc(-c4ccccc4)nc4ccccc34)ccc2oc1=O` was tested. Which growth did it give?
The growth was 97.3% (inactive).

Which growth does the source give for `O=C1c2cc3c(cc2-c2c1c1ccc(Cl)cc1c(=O)n2CCCn1ccnc1)OCO3` here?
Its growth is 8.11% (active).

For `COc1ccc(C/C(C)=C(/c2ccc(OCCN3CCCC3)cc2)c2ccc(OC(=O)NCc3ccccc3)cc2)cc1`, which growth is on record?
The growth was 86.5% (inactive).

For `CCCO/N=C/c1ccccn1`, which growth is on record?
Its growth is 96.4% (inactive) and 104% (inactive).

How did the growth turn out when `COc1ccc(-c2csc(NC(=O)CN3CCN(CCO)CC3)n2)cc1NS(=O)(=O)c1cccc2c(N(C)C)cccc12` was run?
Its growth is 81.2% (inactive).

With `Cc1ccc(-c2nc3nc(-c4ccccc4)nc(N4CCN(S(=O)(=O)c5ccccc5)CC4)c3o2)cc1` as the molecule, how does the growth read?
Its growth is 66.8% (inactive).

How did the growth turn out when `CCOc1nc(-c2ccccc2)cc2c(O)c(C(=O)N/N=C/c3ccc(N(C)C)cc3)[nH]c(=O)c12` was run?
The growth was 104% (inactive).

How did the growth turn out when `C/C(=C(\c1ccc(OCCN2CCOCC2)cc1)c1ccc(OC(=O)C2CCCCC2)cc1)c1ccc(Cl)cc1` was run?
Its growth is 95.8% (inactive).

With `COc1ccc2c(c1)CC[C@@H]1[C@@H]2CC[C@]2(C)C3C(=CCC4C(=O)N(c5ccccc5)C(=O)C43)C[C@@H]12` (some centres undefined) as the molecule, how does the growth read?
The growth was 94.1% (inactive).

For `CC(=O)c1c(C)nc2ccccc2c1/C=C/c1cccc(C)c1`, which growth is on record?
Its growth is 81.9% (inactive).

For `CCN(CC)CC#CCOC(=O)[C@]1(C)CCC[C@]2(C)c3ccc(C(C)C)cc3CC[C@@H]12`, which growth is on record?
Its growth is 96.3% (inactive).

`O=C1/C(=C/c2ccc(-c3ccccc3C(F)(F)F)o2)SC(=S)N1CCc1ccc(O)cc1` was tested. Which growth did it give?
The growth was 51.4% (inactive).

How did the growth turn out when `COc1ccc(-c2[nH]c3ccccc3c2-c2ccc(OC)cc2)cc1` was run?
The growth was 61.4% (inactive).

`O=C(CN1C(=O)S/C(=C\C(Cl)=C\c2ccccc2)C1=O)NC1C=CS(=O)(=O)C1` (centres undefined) was tested. Which growth did it give?
The growth was 63.9% (inactive).

How did the growth turn out when `CCOC(=O)N(O)c1ccc(/C=C/c2ccccc2)cc1` was run?
The growth was 86.3% (inactive) and 81.3% (inactive).

For `COc1cc(/C=C2/C=C(c3ccc(C(C)(C)C)cc3)N(CCc3ccc(S(N)(=O)=O)cc3)C2=O)cc(OC)c1OC`, which growth is on record?
Its growth is 58.2% (inactive).

`O=[N+]([O-])c1cc(C(F)(F)F)ccc1Sc1ccc(C(F)(F)F)cc1[N+](=O)[O-]` was tested. Which growth did it give?
The growth was 63% (inactive).

`O=C(N=Nc1c(O)[nH]c2ccccc12)Nc1ccccc1Cl` was tested. Which growth did it give?
The growth was 96.8% (inactive).

With `Nc1n[nH]c2cccc(C#Cc3cccc(NC(=O)c4ccc(N5CCOCC5)c(C(F)(F)F)c4)c3)c12` as the molecule, how does the growth read?
Its growth is 23.4% (inactive).

For `COc1ccc(Oc2nc(Nc3ccc(N4CCOCC4)cc3)ncc2NC(=O)c2cc(OC)cc(OC)c2)cc1`, which growth is on record?
The growth was 90% (inactive).

For `COc1cc(F)c(/C=C/c2cc(/C=C/c3cc(OC)c(OC)cc3F)n(-c3cc(F)cc(F)c3)n2)cc1OC`, which growth is on record?
The growth was 34% (inactive).

`[Cu+].[NH-][C@H]1C[N-]C(=O)[C@H]([C@H]2CCN=C(N)N2)[N-]C(=O)/C(=C\NC(N)=O)[N-]C(=O)[C@H](CNC(=O)C[C@@H](N)CCCN)[N-]C(=O)[C@H](CO)[N-]C1=O` was tested. Which growth did it give?
The growth was 107% (inactive).

For `COc1cc(N=Nc2ccc(O)c3ncccc23)c2ncccc2c1`, which growth is on record?
Its growth is 18.3% (inactive).

`O=S(=O)(O)c1ccc(N=Nc2ccc(N=Nc3cccc4ccccc34)c(S(=O)(=O)O)c2)cc1` was tested. Which growth did it give?
Its growth is 106% (inactive).

For `COc1ccc(-c2cc(-c3cccnc3)nc3sc4c(Cl)nnnc4c23)cc1OC`, which growth is on record?
Its growth is 96.7% (inactive).

How did the growth turn out when `C=C1C(=O)O[C@@H]2[C@H]3[C@H](COC(C)=O)[C@@H](OC(C)=O)C[C@H]3C(=C)[C@@H](O)C[C@@H]12` was run?
The growth was 96.5% (inactive).

Which growth does the source give for `CCCn1nc(C(=O)N2CCCCC2)c2c1CCC(N1CCC(c3ccncc3)CC1)C2` (centres undefined) here?
Its growth is 97% (inactive).

How did the growth turn out when `CN1CCN(c2ccc(/C=C/C(=O)c3ccc(O)cc3)cc2)CC1` was run?
Its growth is 95.8% (inactive).

For `CCN(c1cc(-c2ccc(CN3CCC(/C=C/S(=O)(=O)c4ccccc4)CC3)cc2)cc(C(=O)NCc2c(C)cc(C)[nH]c2=O)c1C)C1CCOCC1`, which growth is on record?
The growth was 66.5% (inactive).

`Cc1ccc(-c2nc3nc(-c4ccc(Cl)cc4)nc(N4CCCNCC4)c3o2)cc1` was tested. Which growth did it give?
Its growth is 97% (inactive).
